Substitutions are numbered along the chain they refer to.

Common to all, as to assay: PBM; 200 nM protein, PBS
What all share (conditions): dsDNA, one strand shown

Assay [1] deals with T1, NKX2-4 (Homo sapiens, UniProt Q9H2Z4 175-261, P217L).
T1 sequence: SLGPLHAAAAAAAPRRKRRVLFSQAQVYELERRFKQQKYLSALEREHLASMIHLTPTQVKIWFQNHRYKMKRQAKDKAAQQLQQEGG

In assay [2] the target is T2, NKX2-4 (Homo sapiens, UniProt Q9H2Z4 175-261, T231S).
T2 sequence: T1 sequence with L43P, T57S

Assay [3] has as its target T3, NKX2-4 (Homo sapiens, UniProt Q9H2Z4 175-261).
T3 sequence: T1 sequence with L43P

Assay [4] deals with T4, NKX2-4 (Homo sapiens, UniProt Q9H2Z4 175-261, R246Q).
T4 sequence: T1 sequence with L43P, R72Q

The target in assay [5] is HOXD13 (Homo sapiens, UniProt P35453 263-343, T313R).
Chain of HOXD13 (Homo sapiens, UniProt P35453 263-343, T313R) (P35453 263-343 T313R): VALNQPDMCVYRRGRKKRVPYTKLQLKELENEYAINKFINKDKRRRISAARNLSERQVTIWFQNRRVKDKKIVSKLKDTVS
The target in assay [6] is HOXD13 (Homo sapiens, UniProt P35453 263-343).
Chain of HOXD13 (Homo sapiens, UniProt P35453 263-343) (P35453 263-343): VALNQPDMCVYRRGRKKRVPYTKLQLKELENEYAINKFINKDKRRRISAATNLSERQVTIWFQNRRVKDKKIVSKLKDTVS
Assay [7] concerns the target HOXD13 (Homo sapiens, UniProt P35453 263-343, T313A).
The target of assay [8] is T5, NKX2-6 (Homo sapiens, UniProt A6NCS4 118-204).
T5 sequence: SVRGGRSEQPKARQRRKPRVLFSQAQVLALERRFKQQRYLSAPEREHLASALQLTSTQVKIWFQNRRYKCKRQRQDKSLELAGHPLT

The target of assay [9] is T6, NKX2-6 (Homo sapiens, UniProt A6NCS4 118-204, F151L).
T6 sequence: T5 sequence with F34L

Assay [10] concerns the target ALX4 (Homo sapiens, UniProt Q9H161 200-286).
The target of assay [11] is ALX4 (Homo sapiens, UniProt Q9H161 200-286, Q225E).
Chain of ALX4 (Homo sapiens, UniProt Q9H161 200-286, Q225E) (Q9H161 200-286 Q225E): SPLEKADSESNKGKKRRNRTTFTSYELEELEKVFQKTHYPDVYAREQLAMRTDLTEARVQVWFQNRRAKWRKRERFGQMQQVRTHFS
The target in assay [12] is HOXC9 (Homo sapiens, UniProt P31274 178-260, K195R).
Chain of HOXC9 (Homo sapiens, UniProt P31274 178-260, K195R) (P31274 178-260 K195R): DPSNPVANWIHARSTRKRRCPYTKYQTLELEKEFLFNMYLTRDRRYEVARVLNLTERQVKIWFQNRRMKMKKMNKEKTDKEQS
The target of assay [13] is HOXC9 (Homo sapiens, UniProt P31274 178-260).
Chain of HOXC9 (Homo sapiens, UniProt P31274 178-260) (P31274 178-260): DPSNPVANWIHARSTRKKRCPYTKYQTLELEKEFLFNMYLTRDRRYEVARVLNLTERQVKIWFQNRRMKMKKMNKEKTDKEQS
For another assay, the target named is PITX2 (Homo sapiens, UniProt Q99697 72-157).
Assay [14] addresses HOXC9 (Homo sapiens, UniProt P31274 178-260, R193K).
For assay [15], the target named is HOXC9 (Homo sapiens, UniProt P31274 178-260, R222W).
Chain of HOXC9 (Homo sapiens, UniProt P31274 178-260, R222W) (P31274 178-260 R222W): as the sequence (P31274 178-260) above, with R45W counted along it
The target of assay [16] is MSX2 (Homo sapiens, UniProt P35548 130-214, R199I).
Chain of MSX2 (Homo sapiens, UniProt P35548 130-214, R199I) (P35548 130-214 R199I): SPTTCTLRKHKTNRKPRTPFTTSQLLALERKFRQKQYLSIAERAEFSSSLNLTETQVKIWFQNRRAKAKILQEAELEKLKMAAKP
Assay [17] has as its target MSX2 (Homo sapiens, UniProt P35548 130-214).
The target in assay [18] is PROP1 (Homo sapiens, UniProt O75360 56-141).
Chain of PROP1 (Homo sapiens, UniProt O75360 56-141) (O75360 56-141): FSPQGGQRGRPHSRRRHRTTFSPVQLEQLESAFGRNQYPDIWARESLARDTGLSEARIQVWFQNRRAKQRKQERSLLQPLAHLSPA
Assay [19] addresses PROP1 (Homo sapiens, UniProt O75360 56-141, R99H).
Assay [20] addresses PROP1 (Homo sapiens, UniProt O75360 56-141, F88S).
The target in assay [21] is MSX2 (Homo sapiens, UniProt P35548 130-214, F161Y).
Chain of MSX2 (Homo sapiens, UniProt P35548 130-214, F161Y) (P35548 130-214 F161Y): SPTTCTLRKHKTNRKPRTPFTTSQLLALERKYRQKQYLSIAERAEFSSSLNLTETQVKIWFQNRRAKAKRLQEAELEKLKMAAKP
For assay [22], the target named is PRRX1 (Homo sapiens, UniProt P54821 80-166, F113S).
Chain of PRRX1 (Homo sapiens, UniProt P54821 80-166, F113S) (P54821 80-166 F113S): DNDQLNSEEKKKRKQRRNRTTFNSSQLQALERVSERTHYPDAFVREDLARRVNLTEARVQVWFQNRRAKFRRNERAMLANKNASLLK
Assay [23] deals with PRRX1 (Homo sapiens, UniProt P54821 80-166).
Chain of PRRX1 (Homo sapiens, UniProt P54821 80-166) (P54821 80-166): as the sequence (P54821 80-166 F113S) above, with S34F counted along it

Chain of HOXC9 (Homo sapiens, UniProt P31274 178-260, R193K) (P31274 178-260 R193K): as the sequence (P31274 178-260) above, with R16K counted along it
Chain of ALX4 (Homo sapiens, UniProt Q9H161 200-286) (Q9H161 200-286): as the sequence (Q9H161 200-286 Q225E) above, with E26Q counted along it
Chain of PROP1 (Homo sapiens, UniProt O75360 56-141, F88S) (O75360 56-141 F88S): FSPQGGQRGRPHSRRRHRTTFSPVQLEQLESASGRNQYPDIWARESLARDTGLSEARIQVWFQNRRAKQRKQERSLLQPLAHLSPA
Chain of PROP1 (Homo sapiens, UniProt O75360 56-141, R99H) (O75360 56-141 R99H): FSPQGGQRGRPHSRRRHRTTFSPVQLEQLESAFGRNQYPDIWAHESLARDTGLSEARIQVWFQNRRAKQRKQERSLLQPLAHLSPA
Chain of MSX2 (Homo sapiens, UniProt P35548 130-214) (P35548 130-214): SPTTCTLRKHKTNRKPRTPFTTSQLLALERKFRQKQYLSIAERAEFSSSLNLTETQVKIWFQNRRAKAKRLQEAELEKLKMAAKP
Chain of HOXD13 (Homo sapiens, UniProt P35453 263-343, T313A) (P35453 263-343 T313A): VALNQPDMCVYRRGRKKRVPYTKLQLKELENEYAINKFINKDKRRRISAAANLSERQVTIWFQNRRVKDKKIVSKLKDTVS

GATGAGGA: the binding signal in the assay with NKX2-4 [1] was 11.4 upbm affinity estimate (log intensity, higher = more binding, comparable within an allelic series); with NKX2-4 [2] it was 11.6 upbm affinity estimate (log intensity, higher = more binding, comparable within an allelic series); with NKX2-4 [3] it was 11.3 upbm affinity estimate (log intensity, higher = more binding, comparable within an allelic series).
Turning to ACCCTTAC, the binding signal with NKX2-4 [1] is 11.5 upbm affinity estimate (log intensity, higher = more binding, comparable within an allelic series); with NKX2-4 [2], 11.7 upbm affinity estimate (log intensity, higher = more binding, comparable within an allelic series); with NKX2-4 [3], 11.4 upbm affinity estimate (log intensity, higher = more binding, comparable within an allelic series).
On to ACCGCAAC, for which the binding signal in the assay with NKX2-4 [1] was 9.55 upbm affinity estimate (log intensity, higher = more binding, comparable within an allelic series); in the assay with NKX2-4 [2], 9.45 upbm affinity estimate (log intensity, higher = more binding, comparable within an allelic series); with NKX2-4 [3], 9.49 upbm affinity estimate (log intensity, higher = more binding, comparable within an allelic series); with NKX2-4 [4] it was 9.62 upbm affinity estimate (log intensity, higher = more binding, comparable within an allelic series).
CCGACGTC: the binding signal with NKX2-4 [1] was 9.19 upbm affinity estimate (log intensity, higher = more binding, comparable within an allelic series); with NKX2-4 [2], 9.13 upbm affinity estimate (log intensity, higher = more binding, comparable within an allelic series); with NKX2-4 [3], 9.23 upbm affinity estimate (log intensity, higher = more binding, comparable within an allelic series); with NKX2-4 [4] it was 9.18 upbm affinity estimate (log intensity, higher = more binding, comparable within an allelic series).
For the sequence CCCTCATA, the binding signal in the assay with NKX2-4 [1] was 11.6 upbm affinity estimate (log intensity, higher = more binding, comparable within an allelic series); with NKX2-4 [2], 11.8 upbm affinity estimate (log intensity, higher = more binding, comparable within an allelic series); with NKX2-4 [3], 11.5 upbm affinity estimate (log intensity, higher = more binding, comparable within an allelic series).
Take CTATTAAC: the binding signal is 11.7 upbm affinity estimate (log intensity, higher = more binding, comparable within an allelic series) with NKX2-4 [1]; 11.8 upbm affinity estimate (log intensity, higher = more binding, comparable within an allelic series) in the assay with NKX2-4 [2]; 11.6 upbm affinity estimate (log intensity, higher = more binding, comparable within an allelic series) with NKX2-4 [3]; 10.8 upbm affinity estimate (log intensity, higher = more binding, comparable within an allelic series) in the assay with HOXD13 [5]; 12 upbm affinity estimate (log intensity, higher = more binding, comparable within an allelic series) with HOXD13 [6]; 11.8 upbm affinity estimate (log intensity, higher = more binding, comparable within an allelic series) with NKX2-4 [4]. In addition, in the assay with HOXD13 [7], the binding signal was 11.8 upbm affinity estimate (log intensity, higher = more binding, comparable within an allelic series).
As for AGAAGCCG, the binding signal is 9.64 upbm affinity estimate (log intensity, higher = more binding, comparable within an allelic series) with NKX2-4 [1]; 9.7 upbm affinity estimate (log intensity, higher = more binding, comparable within an allelic series) with NKX2-4 [2]; 9.69 upbm affinity estimate (log intensity, higher = more binding, comparable within an allelic series) with NKX2-4 [3]; 9.29 upbm affinity estimate (log intensity, higher = more binding, comparable within an allelic series) with NKX2-6 [8]; 9.62 upbm affinity estimate (log intensity, higher = more binding, comparable within an allelic series) in the assay with NKX2-4 [4]; 9.27 upbm affinity estimate (log intensity, higher = more binding, comparable within an allelic series) in the assay with NKX2-6 [9].
As to CGTCCCGA, the binding signal in the assay with NKX2-4 [1] is 9.52 upbm affinity estimate (log intensity, higher = more binding, comparable within an allelic series); with NKX2-4 [2] it was 9.51 upbm affinity estimate (log intensity, higher = more binding, comparable within an allelic series); in the assay with ALX4 [10], 8.27 upbm affinity estimate (log intensity, higher = more binding, comparable within an allelic series); with NKX2-4 [3], 9.43 upbm affinity estimate (log intensity, higher = more binding, comparable within an allelic series); in the assay with ALX4 [11], 8.37 upbm affinity estimate (log intensity, higher = more binding, comparable within an allelic series); with NKX2-4 [4] it was 9.52 upbm affinity estimate (log intensity, higher = more binding, comparable within an allelic series).
GAGTGCCA: the binding signal with NKX2-4 [1] is 12.1 upbm affinity estimate (log intensity, higher = more binding, comparable within an allelic series); with NKX2-4 [2], 12.3 upbm affinity estimate (log intensity, higher = more binding, comparable within an allelic series); with NKX2-4 [3] it was 11.9 upbm affinity estimate (log intensity, higher = more binding, comparable within an allelic series); with NKX2-4 [4] it was 12.4 upbm affinity estimate (log intensity, higher = more binding, comparable within an allelic series).
For the sequence CGCGCCCG, the binding signal was 9.29 upbm affinity estimate (log intensity, higher = more binding, comparable within an allelic series) with NKX2-4 [1]; 9.51 upbm affinity estimate (log intensity, higher = more binding, comparable within an allelic series) with HOXC9 [12]; 9.29 upbm affinity estimate (log intensity, higher = more binding, comparable within an allelic series) with NKX2-4 [2]; 9.39 upbm affinity estimate (log intensity, higher = more binding, comparable within an allelic series) with NKX2-4 [3]; 9.64 upbm affinity estimate (log intensity, higher = more binding, comparable within an allelic series) with HOXC9 [13]; 7.51 upbm affinity estimate (log intensity, higher = more binding, comparable within an allelic series) in the assay with PITX2. For the same sequence, the binding signal is 9.54 upbm affinity estimate (log intensity, higher = more binding, comparable within an allelic series) with HOXC9 [14]; 9.3 upbm affinity estimate (log intensity, higher = more binding, comparable within an allelic series) with NKX2-4 [4]; 9.66 upbm affinity estimate (log intensity, higher = more binding, comparable within an allelic series) in the assay with HOXC9 [15].
Regarding GACTGAGC, the binding signal with NKX2-4 [1] is 9.79 upbm affinity estimate (log intensity, higher = more binding, comparable within an allelic series); in the assay with NKX2-4 [2], 9.84 upbm affinity estimate (log intensity, higher = more binding, comparable within an allelic series); with NKX2-4 [3], 9.65 upbm affinity estimate (log intensity, higher = more binding, comparable within an allelic series); with MSX2 [16] it was 9.57 upbm affinity estimate (log intensity, higher = more binding, comparable within an allelic series); with MSX2 [17], 9.48 upbm affinity estimate (log intensity, higher = more binding, comparable within an allelic series); with NKX2-4 [4], 9.92 upbm affinity estimate (log intensity, higher = more binding, comparable within an allelic series). Further, the binding signal in the assay with PROP1 [18] is 6.86 upbm affinity estimate (log intensity, higher = more binding, comparable within an allelic series); with PROP1 [19], 6.74 upbm affinity estimate (log intensity, higher = more binding, comparable within an allelic series); with PROP1 [20] it was 6.66 upbm affinity estimate (log intensity, higher = more binding, comparable within an allelic series); with MSX2 [21], 9.49 upbm affinity estimate (log intensity, higher = more binding, comparable within an allelic series).
In the case of CGAGCTAG, the binding signal is 9.46 upbm affinity estimate (log intensity, higher = more binding, comparable within an allelic series) in the assay with NKX2-4 [1]; 9.32 upbm affinity estimate (log intensity, higher = more binding, comparable within an allelic series) in the assay with NKX2-4 [2]; 9.63 upbm affinity estimate (log intensity, higher = more binding, comparable within an allelic series) with PRRX1 [22]; 9.31 upbm affinity estimate (log intensity, higher = more binding, comparable within an allelic series) in the assay with NKX2-4 [3]; 9.21 upbm affinity estimate (log intensity, higher = more binding, comparable within an allelic series) with NKX2-4 [4]; 9.54 upbm affinity estimate (log intensity, higher = more binding, comparable within an allelic series) with PRRX1 [23].

For the origin of these results see paper PMC11006913.
